# Test results from article PMC7862700, “An all-to-all approach to the identification of sequence-specific readers for epigenetic DNA modifications on cytosine”.
# How the values were obtained:
# Test in all cases: DAPPL (digital affinity profiling via proximity ligation, sequencing); 10 mM Tris-HCl pH 7.5, 50 mM NaCl, 1 mM DTT, 4% glycerol, room temperature, 30 min; GST-TFs on glutathione beads, 16-mer random dsDNA library, 0.1% formaldehyde crosslink after washing; high values mean tight binding
# FEV = target: T1, FEV (Homo sapiens, UniProt Q99581 1-238); details: protein: recombinant; tags: N-terminal GST; dsDNA, one strand shown
# T1 sequence: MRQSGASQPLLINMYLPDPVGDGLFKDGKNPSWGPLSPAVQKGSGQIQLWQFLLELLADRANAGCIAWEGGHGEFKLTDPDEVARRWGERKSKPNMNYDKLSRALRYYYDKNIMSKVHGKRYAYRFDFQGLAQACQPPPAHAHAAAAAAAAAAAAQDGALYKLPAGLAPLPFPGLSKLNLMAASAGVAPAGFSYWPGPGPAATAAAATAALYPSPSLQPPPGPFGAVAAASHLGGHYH
# In short: (§1)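 Sequencing on an Illumina NextSeq500 followed washing, crosslinking with 0.1% formaldehyde, proximity ligation (BsaI/T4 ligase, 1 h, 37 °C) and PCR amplification of pools that had been incubated for 30 min at room temperature with 200 nmole of a random double-stranded 16-mer DNA library in Tris/NaCl/DTT/glycerol buffer. Each pool held DNA-barcoded human transcription factors, expressed in yeast as GST fusions and captured on glutathione beads, plus a tag-only sample. Binding signal is a hexamer's read frequency for a factor divided by its frequency in the tag-only sample.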
# ETV5 = ETV5 (Homo sapiens, UniProt P41161 1-510); details: protein: recombinant; tags: N-terminal GST; dsDNA, one strand shown
# Chain of ETV5 (P41161 whole entry): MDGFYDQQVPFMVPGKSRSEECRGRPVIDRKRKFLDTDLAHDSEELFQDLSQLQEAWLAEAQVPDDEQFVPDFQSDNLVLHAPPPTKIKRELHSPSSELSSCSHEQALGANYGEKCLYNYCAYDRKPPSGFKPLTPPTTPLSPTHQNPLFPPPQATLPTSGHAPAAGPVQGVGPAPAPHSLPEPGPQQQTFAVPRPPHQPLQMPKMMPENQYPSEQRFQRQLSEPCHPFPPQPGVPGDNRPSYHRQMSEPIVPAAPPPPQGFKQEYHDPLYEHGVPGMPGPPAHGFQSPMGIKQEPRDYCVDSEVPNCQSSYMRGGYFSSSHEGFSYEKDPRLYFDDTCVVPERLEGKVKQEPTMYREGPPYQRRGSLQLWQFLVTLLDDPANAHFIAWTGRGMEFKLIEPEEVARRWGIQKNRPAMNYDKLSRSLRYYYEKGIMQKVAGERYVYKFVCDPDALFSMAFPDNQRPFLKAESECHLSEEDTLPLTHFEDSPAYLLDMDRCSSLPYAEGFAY
# In short: as §1
# HSF1 = HSF1 (Homo sapiens, UniProt Q00613 1-529); details: protein: recombinant; tags: N-terminal GST; chain copies: 3; dsDNA, one strand shown
# Chain of HSF1 (Q00613 whole entry): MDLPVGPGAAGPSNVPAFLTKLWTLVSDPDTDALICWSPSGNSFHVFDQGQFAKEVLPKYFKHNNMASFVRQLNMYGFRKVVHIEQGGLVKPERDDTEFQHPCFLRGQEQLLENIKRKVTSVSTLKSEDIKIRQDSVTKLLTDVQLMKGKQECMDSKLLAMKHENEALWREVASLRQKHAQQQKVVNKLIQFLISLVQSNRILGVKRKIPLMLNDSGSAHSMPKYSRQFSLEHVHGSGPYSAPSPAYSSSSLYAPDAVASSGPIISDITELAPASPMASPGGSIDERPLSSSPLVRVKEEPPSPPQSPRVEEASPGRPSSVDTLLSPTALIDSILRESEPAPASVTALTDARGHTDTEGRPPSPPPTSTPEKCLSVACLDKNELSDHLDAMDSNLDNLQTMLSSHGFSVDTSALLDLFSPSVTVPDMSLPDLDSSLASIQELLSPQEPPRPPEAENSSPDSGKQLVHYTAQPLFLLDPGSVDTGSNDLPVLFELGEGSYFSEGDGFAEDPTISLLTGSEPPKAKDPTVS
# In short: as §1
# SPIC = target: T2, SPIC (Homo sapiens, UniProt Q8N5J4 1-248); details: protein: recombinant; tags: N-terminal GST; dsDNA, one strand shown
# T2 sequence: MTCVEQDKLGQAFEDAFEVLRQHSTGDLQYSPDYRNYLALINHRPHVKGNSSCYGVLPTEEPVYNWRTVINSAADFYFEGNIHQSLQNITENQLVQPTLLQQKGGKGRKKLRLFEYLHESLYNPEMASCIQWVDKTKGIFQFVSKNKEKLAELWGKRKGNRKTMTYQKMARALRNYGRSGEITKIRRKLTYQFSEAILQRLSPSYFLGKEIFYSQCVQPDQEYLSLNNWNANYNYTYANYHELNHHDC
# In short: as §1
# ELF4 = ELF4 (Homo sapiens, UniProt Q99607 1-663); details: protein: recombinant; tags: N-terminal GST; dsDNA, one strand shown
# Chain of ELF4 (Q99607 whole entry): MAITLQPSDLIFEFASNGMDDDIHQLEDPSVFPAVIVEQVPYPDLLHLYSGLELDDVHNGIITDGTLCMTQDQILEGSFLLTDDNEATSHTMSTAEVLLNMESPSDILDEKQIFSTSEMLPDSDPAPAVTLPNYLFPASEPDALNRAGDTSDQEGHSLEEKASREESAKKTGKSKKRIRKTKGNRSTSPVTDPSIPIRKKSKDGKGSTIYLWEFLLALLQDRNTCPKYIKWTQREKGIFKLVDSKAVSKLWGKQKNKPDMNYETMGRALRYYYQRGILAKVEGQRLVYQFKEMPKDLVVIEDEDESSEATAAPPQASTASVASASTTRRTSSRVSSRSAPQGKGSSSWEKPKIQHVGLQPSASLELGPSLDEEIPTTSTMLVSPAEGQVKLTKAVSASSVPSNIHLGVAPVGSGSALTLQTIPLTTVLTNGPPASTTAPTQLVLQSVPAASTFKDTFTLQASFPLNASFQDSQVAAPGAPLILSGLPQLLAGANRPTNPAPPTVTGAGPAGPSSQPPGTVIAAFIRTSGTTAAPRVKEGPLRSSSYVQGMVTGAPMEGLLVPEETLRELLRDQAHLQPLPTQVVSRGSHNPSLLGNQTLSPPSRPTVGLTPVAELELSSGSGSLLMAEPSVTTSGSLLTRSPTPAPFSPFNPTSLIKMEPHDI
# In short: as §1
# ELK4 = target: T3, ELK4 (Homo sapiens, UniProt P28324-2 1-405); details: protein: recombinant; tags: N-terminal GST; dsDNA, one strand shown
# T3 sequence: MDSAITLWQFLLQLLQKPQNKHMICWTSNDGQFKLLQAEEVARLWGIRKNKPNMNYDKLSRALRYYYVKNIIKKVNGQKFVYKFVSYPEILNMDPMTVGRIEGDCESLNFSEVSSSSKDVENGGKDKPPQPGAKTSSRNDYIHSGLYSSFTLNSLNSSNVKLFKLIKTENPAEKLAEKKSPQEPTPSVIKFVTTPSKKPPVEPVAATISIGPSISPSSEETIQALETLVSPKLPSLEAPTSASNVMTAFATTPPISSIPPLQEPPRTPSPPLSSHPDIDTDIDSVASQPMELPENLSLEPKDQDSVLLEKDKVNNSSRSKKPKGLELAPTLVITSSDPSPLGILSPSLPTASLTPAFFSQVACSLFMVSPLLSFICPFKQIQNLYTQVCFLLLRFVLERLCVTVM
# In short: as §1
# ETV2 = target: T4, ETV2 (Homo sapiens, UniProt O00321 1-342); details: protein: recombinant; tags: N-terminal GST; dsDNA, one strand shown
# T4 sequence: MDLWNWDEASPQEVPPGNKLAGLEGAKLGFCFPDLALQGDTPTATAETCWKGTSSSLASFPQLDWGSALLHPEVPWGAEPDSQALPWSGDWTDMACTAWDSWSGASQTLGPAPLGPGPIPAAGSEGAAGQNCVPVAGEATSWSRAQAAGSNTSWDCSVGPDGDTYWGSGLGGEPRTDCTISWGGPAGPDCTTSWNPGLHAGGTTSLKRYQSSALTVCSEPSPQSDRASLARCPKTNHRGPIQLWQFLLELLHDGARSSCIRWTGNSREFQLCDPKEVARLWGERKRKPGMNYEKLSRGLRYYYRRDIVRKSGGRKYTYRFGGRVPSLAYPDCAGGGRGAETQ
# In short: as §1
# ELF3 = target: T5, ELF3 (Homo sapiens, UniProt P78545 1-371); details: protein: recombinant; tags: N-terminal GST; dsDNA, one strand shown
# T5 sequence: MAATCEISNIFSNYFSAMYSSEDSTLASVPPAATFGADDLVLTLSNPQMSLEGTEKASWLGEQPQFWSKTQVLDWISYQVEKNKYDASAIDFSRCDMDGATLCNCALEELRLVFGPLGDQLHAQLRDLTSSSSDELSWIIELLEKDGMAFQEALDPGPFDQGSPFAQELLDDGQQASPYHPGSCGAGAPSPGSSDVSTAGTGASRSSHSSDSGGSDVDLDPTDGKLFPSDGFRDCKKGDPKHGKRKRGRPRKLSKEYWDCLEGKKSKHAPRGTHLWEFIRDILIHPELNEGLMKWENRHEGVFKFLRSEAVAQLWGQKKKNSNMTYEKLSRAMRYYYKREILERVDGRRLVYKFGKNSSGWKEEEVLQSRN
# In short: as §1
# CRX = CRX (Homo sapiens, UniProt O43186 1-299); details: protein: recombinant; tags: N-terminal GST; dsDNA, one strand shown
# Chain of CRX (O43186 whole entry): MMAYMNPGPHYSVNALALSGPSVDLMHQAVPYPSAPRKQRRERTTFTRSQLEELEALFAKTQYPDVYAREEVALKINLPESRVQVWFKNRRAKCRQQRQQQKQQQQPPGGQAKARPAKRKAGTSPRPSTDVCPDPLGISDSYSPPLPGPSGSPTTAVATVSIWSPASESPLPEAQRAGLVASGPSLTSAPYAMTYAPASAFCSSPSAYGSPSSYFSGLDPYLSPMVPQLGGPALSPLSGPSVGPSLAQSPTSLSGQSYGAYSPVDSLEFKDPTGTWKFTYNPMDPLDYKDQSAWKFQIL
# In short: as §1
# ETV1 = ETV1 (Homo sapiens, UniProt P50549 1-477); details: protein: recombinant; tags: N-terminal GST; dsDNA, one strand shown
# Chain of ETV1 (P50549 whole entry): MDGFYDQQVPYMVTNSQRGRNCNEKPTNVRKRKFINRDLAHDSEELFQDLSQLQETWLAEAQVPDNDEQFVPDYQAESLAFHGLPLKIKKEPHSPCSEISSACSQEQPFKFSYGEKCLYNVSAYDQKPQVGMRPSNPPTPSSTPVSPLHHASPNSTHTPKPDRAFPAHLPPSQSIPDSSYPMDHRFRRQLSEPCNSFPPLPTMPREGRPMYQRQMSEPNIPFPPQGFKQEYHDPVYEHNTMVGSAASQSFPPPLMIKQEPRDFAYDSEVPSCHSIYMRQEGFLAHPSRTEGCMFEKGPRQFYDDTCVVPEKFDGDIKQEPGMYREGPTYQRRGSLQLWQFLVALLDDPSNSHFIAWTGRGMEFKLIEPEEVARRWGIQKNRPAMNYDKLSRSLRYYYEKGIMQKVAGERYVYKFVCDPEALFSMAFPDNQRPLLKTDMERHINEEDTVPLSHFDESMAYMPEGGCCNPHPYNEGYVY
# In short: as §1
sequence,measurement,setting,value
ATTCTC,binding signal,FEV,"1.32 fold enrichment (6-mer frequency, TF over GST control)"
same,binding signal,ETV5,"1.31 fold enrichment (6-mer frequency, TF over GST control)"
same,binding signal,HSF1,"2.42 fold enrichment (6-mer frequency, TF over GST control)"
same,binding signal,SPIC,"1.15 fold enrichment (6-mer frequency, TF over GST control)"
same,binding signal,ELF4,"1.35 fold enrichment (6-mer frequency, TF over GST control)"
same,binding signal,ELK4,"1.25 fold enrichment (6-mer frequency, TF over GST control)"
same,binding signal,ETV2,"1.36 fold enrichment (6-mer frequency, TF over GST control)"
same,binding signal,ELF3,"1.2 fold enrichment (6-mer frequency, TF over GST control)"
same,binding signal,CRX,"1.69 fold enrichment (6-mer frequency, TF over GST control)"
same,binding signal,ETV1,"1.23 fold enrichment (6-mer frequency, TF over GST control)"
